# According to the supplement of paper PMC6555819:
# What was measured:
# Assay in all cases: PBM binding z-score (relative to random genomic background probes); higher = stronger binding; sequences stand for … in GC…GCGATTGACAGCGTAGAATGAAGG
# [1] = system: RARb homodimer (NR concentration 270 nM)
# Procedure, shortened: (§1)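 Binding z-scores were set against random background probes. The data came from custom Agilent 4×180K protein-binding microarrays carrying double-stranded probes with 34-nt variable regions, incubated 1 h with ligand-free nuclear receptor dimers. Partner-specific antibodies detected binding, and scanned fluorescence was regression-normalized.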
# [2] = system: RARg:RXRa (NR concentration 270 nM, RXRa partner concentration 90 nM)
# Procedure, shortened: as §1
# [3] = system: RARg homodimer (NR concentration 270 nM)
# Procedure, shortened: as §1
# [4] = system: RXRa DBDmut IVT, anti-RXR (DBD mutation: RXRa K156A/R161A, NR concentration 90 nM)
# Procedure, shortened: as §1
# [5] = system: RXRa homodimer (NR concentration 180 nM)
# Procedure, shortened: as §1
# [6] = system: THRa:RXRa (NR concentration 90 nM, RXRa partner concentration 90 nM)
# Procedure, shortened: as §1
# [7] = system: THRa homodimer (NR concentration 90 nM)
# Procedure, shortened: as §1
# [8] = system: VDR homodimer (NR concentration 270 nM)
# Procedure, shortened: as §1
Sequence,PBM binding z-score [1],PBM binding z-score [2],PBM binding z-score [3],PBM binding z-score [4],PBM binding z-score [5],PBM binding z-score [6],PBM binding z-score [7],PBM binding z-score [8]
GCTGACGGGTCAAAGGTTATAGCATGAATAGAAT,3.04,6.46,4.08,1.66,9.14,3.85,-0.263,0.919
GCTTACGGGTCAAAGGTTATTGCATGAATAGAAT,3.23,6.79,4.49,2.83,9.29,3.78,0.27,1.81
GCGACTGGGGCAATGCAGGTTACCATAAGGTTGG,1.14,0.631,0.677,-0.584,0.553,2.56,-0.0652,-0.0846
CATACAGGGTCAGCTAGGCCAGAGTTGGGACGGC,3.24,4.28,4.57,1.31,4.06,3.02,0.732,1.33
ATATGTAGGTTACAACCGGGTCATTCAGGCTATG,2.97,3.92,2.19,0.912,3.49,3.73,2.16,3.06
CCTACTGGGCCAAAGGGCATTGATTCCAATGCTC,1.16,1.06,0.727,-0.785,0.895,0.159,-0.934,-0.17
GCTTACGGGTCAAAGGTAATAGCATGAATAGAAT,2.5,5.3,4.22,1.97,6.87,3.07,-0.169,1.06
ATCGAAAGGTCGATGTGAGTATAGAGAAAGGGAA,1.41,3.16,3.01,1.16,2.9,1.37,-0.864,0.177
CCTCGGAGGACAACAGGAGGGCAGAGCTGCCAGA,1.42,0.94,2.08,-0.00274,-0.287,0.794,-0.458,-0.448
TCTCGGAGGACACGAAGGTCAGTGCTTTCCAGAG,3.9,2.87,3.49,0.969,1.47,2.73,1.06,1.39
GCTATTAGTTGAAAGGGCAACCAAATGATTCTCG,2.12,1.54,1.36,1,1.26,0.682,-0.397,0.22
AGAACGAGGGCTATGAGTTGATAGCACGGGTGGC,-0.36,-0.0451,-0.0854,-0.264,0.416,-0.476,-0.913,-0.036
CCGACTGGGGCCAAGGTTACCATACTCAGTACGA,1.87,0.875,1.17,0.424,1.12,1.88,1.07,0.551
AGAATTAGGTTACCAAAGATCAGGGAAACGCTTG,0.444,0.812,0.884,0.172,0.88,1.12,0.308,-0.053
ATCGAAAGGTTGACGAGGTGAGTATACACCGTTT,1.28,1.47,1.51,0.0329,1.65,2.62,0.747,0.362
CTACCAAGGTGAACAAGGTCGTTGAGTACTATTC,2.27,1.92,1.43,1.64,2.39,3.28,1.83,3.27
TATACAGGGTCAAAGGCCAGAGTGCGAATGTCGA,3.58,5.91,5,3.25,7.4,3.57,0.842,3.38
AATACAGGGTCATCGTAGGCAAGAGTACGCACAG,3.24,5.6,5.07,3.51,6.7,4.16,1.5,3.96
ATCGAAATGTCGACGAGGTGAGTATACACCGTTT,0.224,0.712,0.657,-0.0108,0.492,1.43,0.345,-0.13

Sequence,PBM binding z-score [1],PBM binding z-score [2],PBM binding z-score [3],PBM binding z-score [4],PBM binding z-score [5],PBM binding z-score [6],PBM binding z-score [7],PBM binding z-score [8]
CAGCCTAGGTCAGGGCCAGTATTGGAGGAACGTT,2.67,2.91,3.91,-0.14,1.62,2,0.259,-0.444
GGTAGCAGGCCATTTGGGTCACTCAATGACGGGC,2.01,1.27,1.83,-0.513,0.775,1.84,0.696,0.494
CTTTACGGGTCACTGACAGGTTATAGCATTTGGA,3.58,6.21,5.08,2.54,5.93,3.18,0.855,1.15
ACTAGCAAGCCAAGGGTCACTCAAGATTAGTCCG,3.62,3.45,3.58,0.334,3.69,2.51,0.0458,1.08
ACTATTAGTTGAGACGAGGGCAACCTATAGGTTG,1.39,0.509,0.764,0.356,0.544,2.63,0.429,0.902
ATCTCTAGGTAACCAAGTTCAGTAAATGCCGAAC,1.71,0.886,0.809,1.13,0.802,1.67,1.07,2.48
CGTCAAAGTTCAACTAAGGTAACGTTAAGCACGC,4.42,6.02,6.57,4.55,5.24,5.42,2.19,4.26
CAAACTAGGTCAAGGCCAAAGTCGGTTTGTGCCA,3.53,3.91,4.51,1.81,2.77,2.91,1.39,1.22
CTCTAAAGGTCGTGCTCAGGTGAGTATACCAAAC,2.96,5.08,3.88,2.33,4.64,4.37,1.31,1.37
CAAACTAGGTCAAGAGATCAAAGTCCGCTTCCCG,3.07,4.48,4.39,1.59,3.3,2.63,0.798,0.64
GTATCAAGGTGAATAGGTCGTTGATGAGTAGGCG,1.83,2.77,1.78,0.056,1.81,2.29,0.898,0.555
ATCTCTAGGTCAGACTCAGTTCAGTGAAGAACGC,3.14,3.81,4.03,1.47,1.67,2.94,2.03,2.32
CCTTACGGGTCACGAGTTTATAGCACGACGAGCG,3.38,5.62,5.24,2.39,5.78,2.82,0.451,4.44
GCATATACGTAATACAAGGTGAAAGTCCGATTGT,0.656,0.54,0.62,0.892,0.528,2.44,1.16,0.207
GGAACGAGGGGAAGTTGATAGCAGAGTTTGATGG,0.255,-0.0496,-0.0365,0.431,0.0141,-0.105,0.182,0.565
TCACACAGGTGAAGGTAACTCAGGTACGCAGTCG,0.561,0.746,0.701,0.879,1.18,1.4,0.16,0.257
CGTCAAAGTTCAAGGTAACGTAGCAGAAAGCAGC,3.85,5.5,6.15,4.38,4.75,3.01,1.09,3.26
TAGCCTAGATCATGCGGGCCAGTATAGTGTCGGC,-1.16,-0.937,-0.627,-1,-0.796,-1.05,-1.46,-1.14
CCGACTGGGGGATAAGGTTACCATAAGCCAGCCC,1.05,1.12,0.756,-0.00884,1.21,2.51,2.11,0.491

Sequence,PBM binding z-score [1],PBM binding z-score [2],PBM binding z-score [3],PBM binding z-score [4],PBM binding z-score [5],PBM binding z-score [6],PBM binding z-score [7],PBM binding z-score [8]
AATACAGGGTCATCGTAGGCCAGGGTACGCACAG,3.72,5.54,5.21,3.32,6.38,4.57,1.69,3.9
ATCGAAAGGTCGTGAGGGGAGTATACAGAAAGGC,2.78,4.4,3.89,1.72,5.16,2.72,0.843,1.42
AGAACGTGGGCAATGAGTTGATAGCACGGGTGGC,-0.41,-0.369,-0.147,-0.174,0.0338,-0.628,-0.889,0.376
CGTCAAAGCTCAAGGTAACGTAACAGAAAGCAGC,-0.207,0.00785,0.083,-0.317,0.0693,1.29,0.693,-0.4
ATCTCTAGATAACCAAGTTCAGTGAATGCCGAAC,1.07,0.446,0.535,0.852,0.659,0.42,0.172,2.11
TCTCGGAGGACACGAAGGTCAGAGCATTCCAGAG,3.61,3.22,4.02,0.583,1.97,2.87,0.91,1.04
ATCGAAAGGTCGAGCTGAGTATAGAGAAAGGGAA,1.8,4.17,3.96,0.849,4.35,1.96,-0.857,0.148
TCTTGTCGATCAATAGAGGTTAAGAAAGTGCGCT,1.53,0.847,0.688,0.601,1.46,1.94,-0.159,0.435
ACAGACAGGTGATGTAGGTAACTCAGGCTATCAT,0.224,0.333,0.539,-0.0727,0.19,0.566,-0.00745,-0.512
ATCTCTGGGTAAGACTCAGTTCAGTGAAGAACGC,0.372,0.252,0.292,0.0786,-0.0436,0.589,0.517,1.27
CGTCAAAGTTCAAGGTAACGTTACAGAAAGCAGC,4,5.44,6.2,4.52,4.96,2.94,1.13,3.32
GCTATTAGTGGAAAGGGCAACCGAATGATTCTCG,1.77,1.05,1.12,0.693,0.775,0.344,-0.457,-0.143
AGTCAAAGTTCATCTAGGTAACGTATGATATGCT,3.98,5.57,6,4.68,4.58,3.23,0.203,5.23
GCATATAGGTAATACAAGGTGAAAATCCGATTGT,0.426,0.529,0.709,0.0693,0.677,3.98,0.487,0.0319
AGTCAAAGTTCGTCTAGGTAACGTAAGATATGCT,1.35,1.99,2.11,3.25,1.39,1.97,0.129,2.49
CCGACTGGGGCAAAGGTTAGCATACTCAGTACGA,1.56,2.76,1.55,0.057,2.79,0.962,-0.171,-0.381
CAAACTGGGTCAAGAGGTCAAAGTCCGCTTCCCG,5.73,7.97,7.04,2.51,8.44,4.14,2.13,4.76
TCATATAGGTAAATGATAGGTGAAAGTCCGATCT,0.731,0.906,0.775,1.92,1.15,0.682,0.132,0.346
CGTTAAAGTTCAACTAAGGTAACGTAAAGCACGC,4.09,5.55,6.33,4.8,4.25,5.26,1.68,3.94
